# Test results taken from the supplement of paper PMC3334620.
# Over roughly 33,000 sequences, “E-score (-0.5 to 0.5)” has its median near -0.054; the highest 2% begin near 0.35. The sample as a whole holds a higher share of the highest values than the screen did.
# Target: T1, Stb5 (UniProt P38699)
# T1 sequence: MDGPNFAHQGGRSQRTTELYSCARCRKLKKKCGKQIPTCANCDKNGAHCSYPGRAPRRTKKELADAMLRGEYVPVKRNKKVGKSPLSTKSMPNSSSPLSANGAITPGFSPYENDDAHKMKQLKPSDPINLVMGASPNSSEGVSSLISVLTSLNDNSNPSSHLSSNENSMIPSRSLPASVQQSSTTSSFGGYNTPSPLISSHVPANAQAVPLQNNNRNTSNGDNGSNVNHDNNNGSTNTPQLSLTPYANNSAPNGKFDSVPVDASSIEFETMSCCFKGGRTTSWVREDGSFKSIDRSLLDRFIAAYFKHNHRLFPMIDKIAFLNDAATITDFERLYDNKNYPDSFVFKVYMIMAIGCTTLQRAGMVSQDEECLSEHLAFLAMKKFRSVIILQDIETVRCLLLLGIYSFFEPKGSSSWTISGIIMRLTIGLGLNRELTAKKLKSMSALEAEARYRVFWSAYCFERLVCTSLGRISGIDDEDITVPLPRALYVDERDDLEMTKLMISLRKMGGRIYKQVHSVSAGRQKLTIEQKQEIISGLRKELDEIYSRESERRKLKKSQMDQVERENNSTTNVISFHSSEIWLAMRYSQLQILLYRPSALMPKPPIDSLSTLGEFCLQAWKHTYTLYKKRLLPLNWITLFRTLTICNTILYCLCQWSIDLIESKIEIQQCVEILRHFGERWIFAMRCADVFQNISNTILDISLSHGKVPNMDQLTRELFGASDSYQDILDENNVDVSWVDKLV
# Assay: PBM E-score (8-mer binding enrichment) (E-score (-0.5 to 0.5)); higher = stronger / more preferred TF binding
# Details: protein concentration: 200 nM; construct: GST-full length
# In short: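 PURExpress in vitro transcription/translation supplied GST-tagged yeast transcription factors, either full-length or DNA-binding domain. Applied at about 100-200 nM to universal all-10-mer Agilent arrays double-stranded by primer extension, the bound protein was detected with fluorescent anti-GST. E-scores, modified Wilcoxon-Mann-Whitney statistics, were given by the Universal PBM Analysis Suite to ungapped eight-base words pooled with their reverse complements after masliner normalisation.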
row,Sequence,PBM E-score
1,ATTATCCA,-0.0234
2,ACCAGTGA,-0.215
3,CGCCTTAA,0.0389
4,CAATAGCC,0.0314
5,AAAGCCGC,0.365
6,ATTCAAAG,-0.12
7,ACCCGATC,0.19
8,AGAAAACA,-0.128
9,AAACCCCG,0.476
10,ATCCAAAT,-0.103
11,CGTGATAC,-0.0683
12,CATCCGAC,0.288
13,GGGATATA,0.272
14,TCACCGCA,0.305
15,CTGCAGCC,-0.218
16,CGCGGACA,0.315
17,CTGAAATA,-0.0506
18,AAACTCAC,-0.172
19,AGCGAGTC,-0.132
20,AACCGACG,0.286
21,CGAGTGTC,-0.0644
22,GGGTCATA,-0.00196
23,AACCGGAC,0.28

row,Sequence,PBM E-score
1,GCCCCGCC,0.403
2,GGTCGGAC,0.369
3,GGGCTAAC,-0.0393
4,AGAACTAA,0.0894
5,GTCCCATA,-0.0984
6,ATAATGCC,0.386
7,GGTCGGAA,0.251
8,AAAATGTT,-0.267
9,CTTACTGA,-0.164
10,TGTGGGAA,-0.16
11,CAACCCCG,0.371
12,AGCCGGCG,0.248
13,GTGAGCAA,-0.0477
14,TCGACAAA,-0.183
15,CGGTTCTA,0.36
16,CGGATATC,0.193
17,ACGTGGGA,-0.265
18,AACGGTGA,0.355
19,CGGTCCCA,0.358
20,GTAGTAAC,0.12
21,CGGCTTTA,0.439
22,GAAGCCGC,0.202
23,AGCGGATA,0.286

row,Sequence,PBM E-score
1,GATAACGA,-0.102
2,ACTCCGCT,0.392
3,CCCGCCCG,0.298
4,CGGTAACA,0.36
5,TCAGCTAA,-0.245
6,ACTCGTCA,-0.163
7,AGCCCGAG,0.05
8,AGGCATCA,-0.202
9,CCAATCTA,-0.0421
10,AATGCTGT,-0.0756
11,ACCACCAG,-0.148
12,ATCGGATG,0.168
13,GGCACTGA,0.00323
14,AAGCGTGC,-0.171
15,CGGATATA,0.443
16,CCCTATAG,-0.104
17,ATAGCACC,0.396
18,ACATTAGC,-0.083
19,CTCATGCC,-0.103
20,ATTCCGAC,0.254
21,CTGCTAGA,0.0321
22,GACCGCGA,0.31
23,CACCGGAG,0.379

row,Sequence,PBM E-score
1,GTGCACCA,-0.17
2,AGCTCCTC,-0.184
3,GCTATTGA,0.168
4,AAAGGTTG,-0.192
5,CAGGCGAA,-0.257
6,GCCGCACA,0.206
7,CGGGTTAC,0.0485
8,CATGAACA,-0.0519
9,ATCACCGC,0.447
10,ACCGCTAT,0.33
11,CGCATTTC,-0.0467
12,AATTGGCC,-0.224
13,CGTCGGTC,0.325
14,GGCGAGTA,-0.101
15,ACCACCGG,0.406
16,ACAGACGT,-0.141
17,TATAGGCA,-0.262
18,AGAGGCGG,0.253
19,CGGGAGTA,0.417
20,AGTCCGAG,0.237
21,GGTCTTAA,0.355
22,ACCTCCGT,0.302
23,GACAAAGA,-0.0701

row,Sequence,PBM E-score
1,GCACCGGA,0.338
2,AACGACAG,-0.205
3,GGCCGGCC,0.15
4,AGCTTTAG,-0.226
5,CCGGTGTA,0.366
6,GGGACATA,0.132
7,ACTTTCCA,-0.0496
8,AGCGGAGA,0.236
9,GCGCGGCA,0.237
10,AGGACCTA,0.141
11,AAGACCTT,-0.073
12,CGGCGGGC,0.361
13,GGCGGTAA,0.385
14,GACCGGTA,0.231
15,CAGTCAAG,-0.338
16,ATACTCCG,0.371
17,GACGGCGC,0.199
18,AAAAAGAA,0.175
19,CTCAAATC,-0.136
20,AAGATACG,-0.0742
21,ACCCCCGA,0.371
